Compounds with a hit are over-represented: about 7.3% of the library has one in this group of screens.
HCMV inh – qHTS Assay for inhibitors of the human cytomegalovirus (HCMV) | HFF cells, HCMV-luciferase reporter, 72 h; hits give low values | activity change, negative = inhibition, % at 57.5 µM | 410,000 compounds, 4.5% hits | AID 1259415, 2018; in the data active = activity change below about -60%; inconclusive = no clear call, values can overlap the other calls; inactive = above about -39%
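Cell-based, HFFs, 1000 cells/well, 16 h 37C; cpds in DMSO + HCMV-luc, MOI 1 PFU/cell; 72 h 37C; OneGlo luminescence after 5 min RT; norm. to buffer vs Salinomycin 10uM.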
FMDV antiviral – High Throughput Screening for Foot and Mouth Disease Virus Antivirals. 410,000 compounds, 1.2% hits. FMDV antiviral cell-based qHTS. AID 1159524, 2015. Potency, µM (titrated, usually from 57.9 µM), without a hit: at the highest dose activity change, negative = inhibition, hits mostly inhibitors; calls by dose curve; tested in HEK293T cells; note: read-out not given here; potency is the fitted concentration of half-maximal effect; nearly all actives have a fitted effect of over 45% in size
Vaccinia Venus – qHTS for Stage-Specific Inhibitors of Vaccinia Orthopoxvirus: Venus Reporter Primary qHTS; Vaccinia virus Venus reporter expression, fluorescence; Potency, µM (titrated, usually from 36.5 µM), without a hit: at the highest dose activity change, negative = inhibition, usual class: inhibitors; 330,000 compounds, 0.46% hits; AID 720580, 2013; calls by dose curve; tested in A549 cells; note: potency is the fitted concentration of half-maximal effect; nearly all actives have a fitted effect of over 30% in size
VACV mCherry inh – qHTS for Stage-Specific Inhibitors of Vaccinia Orthopoxvirus: mCherry Reporter Primary qHTS; Vaccinia virus mCherry reporter infection, fluorescence; Potency, µM (top dose mostly 36.5 µM), without a hit: at the highest dose activity change, negative = inhibition, hits mostly inhibitors; 310,000 compounds, 0.63% hits; AID 720579, 2013; calls by dose curve; tested in A549 cells; note: potency is the fitted concentration of half-maximal effect; nearly all actives have a fitted effect of over 35% in size
HCV inhibitor – qHTS Assay for Inhibitors of Hepatitis C Virus (HCV) | Potency, µM (highest dose often 41.8 µM), for inactives: top-dose activity change, negative = inhibition, most hits filed as inhibitors | AID 651820, 2012 | 340,000 compounds, 3.4% hits | Huh7.5.1 HCVcc-Cre infection, luciferase reporter, 44 h; active = well fitted inhibition curve with a large enough effect; inconclusive = small, poorly fitted or top-dose-only effect, or another doubt; inactive = no such curve, though single readings can be large or run the other way; note: potency is the fitted concentration of half-maximal effect
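Reporter virus HCVcc-Cre (~0.5 moi) infects cells exposed to compound; seeding density 1,000 cells/well with 4 h settling beforehand. Luminescence, 15 sec read, taken 44 h post-infection following a 15 min RT substrate incubation.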
* = called active by the depositor. % is set by controls: 0 for no effect and ±100 for the full control effect.

How did COc1ccc(NC(=O)c2ccccc2[N+](=O)[O-])cc1 do in these assays?
HCMV inh: inconclusive; FMDV antiviral: 50%; Vaccinia Venus: -7%; VACV mCherry inh: -13%; HCV inhibitor: 26%

What do the screens show for `C=CCc1cccc(/C=N/NC(=O)CNc2ccccc2)c1O`?
HCMV inh: -99*; FMDV antiviral: 14%; Vaccinia Venus: inconclusive; HCV inhibitor: inconclusive

What do the screens show for `O=S(=O)(N(Cc1ccccc1)[C@@H](CO)Cc1ccccc1)N(Cc1ccccc1)[C@@H](CO)Cc1ccccc1`?
HCMV inh: 5; FMDV antiviral: -25%; Vaccinia Venus: -27%; VACV mCherry inh: -6%; HCV inhibitor: -2%

How did CCOC(=O)c1ccc(NC(=S)NNC(C)(C)C)cc1 do in these assays?
HCMV inh: -74*; FMDV antiviral: 87%; HCV inhibitor: -5%

What do the screens show for `C=CS(=O)(=O)N(Cc1ccccc1)[C@H](CO)CC(C)C`?
HCMV inh: 1; FMDV antiviral: -30%; Vaccinia Venus: 1.1µM*; VACV mCherry inh: inconclusive; HCV inhibitor: 19%

How did CN1CCN(c2nc(-c3cccnc3)nc3scc(-c4ccccc4)c23)CC1 do in these assays?
HCMV inh: -34; FMDV antiviral: -1%; Vaccinia Venus: -6%; VACV mCherry inh: -5%; HCV inhibitor: -9%

How did O=C1NC(c2ccccc2)=C(c2ccccc2)C1=O do in these assays?
HCMV inh: -15; FMDV antiviral: -5%; Vaccinia Venus: -4%; VACV mCherry inh: inactive; HCV inhibitor: 2%

What do the screens show for `COC(=O)C1=CO[C@@H](C)[C@H]2CN3CCc4c([nH]c5ccccc45)[C@@H]3C[C@H]12`?
HCMV inh: -68*; FMDV antiviral: inconclusive; Vaccinia Venus: -16%; VACV mCherry inh: -16%; HCV inhibitor: inconclusive

What do the screens show for `Cc1ccc2c(c1)N(CCC(=O)NC(C)C)C(=O)CO2`?
HCMV inh: -76*; FMDV antiviral: 0%; Vaccinia Venus: -5%; VACV mCherry inh: -13%; HCV inhibitor: 4%

How did O=C1Cc2ccccc2C1=C1C=c2ccccc2=C1 do in these assays?
Vaccinia Venus: 14%; VACV mCherry inh: -14%

Results for COc1ccc(CNC(=O)c2cnc(N3CCOCC3)c3ccccc23)cc1 ?
HCMV inh: -109*; FMDV antiviral: -13%; Vaccinia Venus: -1%; VACV mCherry inh: -10%

How did CCCC(=O)NC(c1ccc(Cl)cc1)c1ccc2cccnc2c1O (configuration not stated) do in these assays?
HCMV inh: -100*; FMDV antiviral: -9%; Vaccinia Venus: inconclusive; VACV mCherry inh: inconclusive; HCV inhibitor: 1.8µM*

Results for Cc1cccc(-n2c(O)c(C=Nc3ccccc3O)c3ccccc3c2=O)n1 ?
HCMV inh: -64*; FMDV antiviral: -21%; Vaccinia Venus: 5%; VACV mCherry inh: -22%; HCV inhibitor: inconclusive

Results for CCC(=NC)C1=C(O)CC(c2ccccc2)CC1=O (configuration not stated) ?
HCMV inh: 11; FMDV antiviral: 39%; Vaccinia Venus: -9%; VACV mCherry inh: -20%; HCV inhibitor: -1%

What do the screens show for `CCOc1cccc(N)c1`?
FMDV antiviral: -24%; Vaccinia Venus: -4%; VACV mCherry inh: inactive; HCV inhibitor: -6%

What do the screens show for `COC(=O)c1cccc(NC(=O)Nc2ccc(Cl)cc2)c1`?
HCMV inh: -67*; FMDV antiviral: 5%; Vaccinia Venus: -3%; VACV mCherry inh: 1%; HCV inhibitor: inconclusive

What do the screens show for `CCC(=O)N[C@@H]1c2ccccc2C2(CCN(Cc3ccccn3)CC2)[C@H]1OC`?
FMDV antiviral: -15%; Vaccinia Venus: -9%; VACV mCherry inh: inactive

Results for Cc1cc(C)c(NC(=O)c2cc3c(=O)n4ccccc4nc3n2C)c(C)c1 ?
HCMV inh: -79*; FMDV antiviral: inconclusive; Vaccinia Venus: -29%; VACV mCherry inh: -3%

What do the screens show for `Cc1cc(C)c2c(=O)c3c(oc2c1)C(=O)N(Cc1ccc(F)cc1)C3c1cccc(O)c1` (configuration not stated)?
HCMV inh: -66*; FMDV antiviral: -11%; Vaccinia Venus: inconclusive; VACV mCherry inh: -28%

Results for COc1ccc(S(=O)(=O)N2CCN(c3nc(-c4cccs4)nc4ccccc34)CC2)cc1OC ?
Vaccinia Venus: -12%; VACV mCherry inh: -8%

Assay outcomes: PubChem BioAssay, National Center for Advancing Translational Sciences (NCATS)
